Data taken from PubChem BioAssay.
Inconclusive results are not listed. The source made the active and inactive calls. Unless noted, no cut-off is given here; in the data, nearly all actives have AC50 up to about 26 µM.

Experiments:
[1] = growth inhibition of DIPG glioma cells, dose response, cell-based, SU-DIPG-XVII, MIPE5.0, CellTiter-Glo, qHTS (AID 1347060); details: SU-DIPG-XVII viability, CellTiter-Glo ATP luminescence;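 for AC50: cells exposed to compound for 48 hours before viability readout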
[2] = growth inhibition of DIPG glioma cells, dose response, cell-based, SU-DIPG-XIII, MIPE4.0, CellTiter-Glo, qHTS (AID 1347061; cut-off not given, nearly all actives have AC50 up to about 37 µM;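 note: cells exposed to compound for 48 hours before readout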); details: SU-DIPG-XIII viability, CellTiter-Glo ATP luminescence
[3] = growth inhibition of DIPG glioma cells, dose response, cell-based, SU-DIPG-XIII, MIPE5.0, CellTiter-Glo, qHTS (AID 1347064; cut-off not given, nearly all actives have AC50 up to about 23 µM;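 for AC50: cells exposed to compound for 48 hours before the viability read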); details: SU-DIPG-XIII viability, CellTiter-Glo ATP luminescence
[4] = target: NAD(+) hydrolase SARM1 (Homo sapiens) (UniProt Q6SZW1); test: SARM1 TIR NADase inhibitors, cell lysate, NAD-Glo luminescence (AID 1508614;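 active = compound whose remaining NAD level is above about 45 nM, limit read from the data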;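 note: higher remaining NAD means stronger inhibition of SARM1 NADase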); details: SAM-TIR HEK293T lysate NADase, at 1 µM, stronger effect = higher value
[5] = circadian clock period modulators, cell-based, LOPAC library, luminescence reporter (AID 2774; call rule not given here;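 note: values are relative to mean of DMSO wells on each plate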); details: circadian reporter cells, at 7 µM, actives lie on both sides
[6] = system: Hepatitis C virus NS3 helicase; test: HCV NS3 helicase inhibitors, primary screen, biochemical, fluorescence polarization, LOPAC1280 library (AID 687035; in the data active = inhibition above about 37%); details: Purified HCV NS3 helicase, Cy5-dT15 ssDNA binding fluorescence polarization; stronger effect = higher value; concentration not given here
[7] = Cy5 fluorescence quenching or enhancement artefacts, artefact control for HCV NS3 helicase inhibitor project, biochemical, LOPAC1280 (AID 687037; call rule not given here); details: Cy5-DNA-NS3h complex fluorescence interference counterscreen
[8] = modifiers of HSF1 nuclear foci, imaging, Selleck Cancer Library (AID 1347162; in the data active = plate-normalised HSF1 focus index below about 0.46); details: human cells, at 10 µM; SSMD: measured here: HSF1 foci SSMD mean; cell count: measured here: cell number; plate-normalised HSF1 focus index: stronger effect = lower value

NAD(+) hydrolase SARM1 (Homo sapiens), sequence (Q6SZW1 whole entry, looked up): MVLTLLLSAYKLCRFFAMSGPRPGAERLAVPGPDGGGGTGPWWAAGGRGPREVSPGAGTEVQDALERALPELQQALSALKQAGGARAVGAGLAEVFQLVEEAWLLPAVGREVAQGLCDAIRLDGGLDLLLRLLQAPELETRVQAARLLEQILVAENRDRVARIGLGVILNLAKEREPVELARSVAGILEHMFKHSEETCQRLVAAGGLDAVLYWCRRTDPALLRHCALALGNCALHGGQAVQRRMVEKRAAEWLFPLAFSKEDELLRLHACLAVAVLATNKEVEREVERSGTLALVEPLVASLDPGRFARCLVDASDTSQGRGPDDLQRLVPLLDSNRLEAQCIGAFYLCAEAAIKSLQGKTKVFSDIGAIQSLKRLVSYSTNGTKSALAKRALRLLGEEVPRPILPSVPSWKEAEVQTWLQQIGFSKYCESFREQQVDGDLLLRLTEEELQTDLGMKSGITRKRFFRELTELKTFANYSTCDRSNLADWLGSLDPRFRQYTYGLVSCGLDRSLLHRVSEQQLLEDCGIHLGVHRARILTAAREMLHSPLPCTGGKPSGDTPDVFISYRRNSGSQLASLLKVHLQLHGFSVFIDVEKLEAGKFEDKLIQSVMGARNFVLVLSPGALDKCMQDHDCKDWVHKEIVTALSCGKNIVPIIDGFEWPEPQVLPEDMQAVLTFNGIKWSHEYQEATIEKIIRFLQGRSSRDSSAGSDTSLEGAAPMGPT

CC(=O)OCC(=O)[C@@]12N=C(C)O[C@@H]1C[C@H]1[C@@H]3CCC4=CC(=O)C=C[C@]4(C)[C@H]3[C@@H](O)C[C@@]12C
outcome [1]: inactive
outcome [2]: inactive
outcome [3]: inactive
remaining NAD [4]: 10 nM (inactive)

O=C(Nc1ccc(S(=O)(=O)N2CCOCC2)cc1)c1cc(Cl)ccc1NS(=O)(=O)c1ccc(Cl)s1
outcome [1]: inactive

Cc1ccccc1C(=O)Nc1ccc(C(=O)N2CCCC(O)c3cc(Cl)ccc32)c(C)c1 (stereo not drawn)
outcome [1]: inactive
outcome [2]: inactive

Cc1ccc(C(=O)c2cc(O)c(O)c([N+](=O)[O-])c2)cc1
outcome [1]: inactive
outcome [2]: inactive
outcome [3]: inactive

CCCCc1oc2ccc(NS(C)(=O)=O)cc2c1C(=O)c1ccc(OCCCN(CCCC)CCCC)cc1
AC50 [1]: 13.2 µM (active)
AC50 [2]: 18.7 µM (active)
AC50 [3]: 11.8 µM (active)

N[C@@H](Cc1c[nH]c2ccc(O)cc12)C(=O)O
period change [5]: -0.25 h (inactive)
inhibition [6]: -3% (inactive)
fluorescence ratio (interference) [7]: 1 (inactive)
outcome [1]: inactive
outcome [2]: inactive
outcome [3]: inactive

O=c1cc(O)c(Cl)c[nH]1
outcome [1]: inactive
outcome [2]: inactive
outcome [3]: inactive

CCOC(=O)c1c(C)n(C)c2ccc(O)cc12
outcome [1]: inactive

CC(C(=O)O)c1ccc2c(c1)CC(=O)c1ccccc1S2 (stereo not drawn)
outcome [1]: inactive
AC50 [2]: 0.0059 µM (active)
outcome [3]: inactive

C[C@]12CCC(=O)C=C1[C@@H]1C[C@@H]1[C@H]1[C@@H]3[C@@H]4C[C@@H]4[C@@]4(CCC(=O)O4)[C@@]3(C)CC[C@@H]12
outcome [1]: inactive
outcome [2]: inactive
outcome [3]: inactive
remaining NAD [4]: 10 nM (inactive)

N=C(N)c1ccc2cc(OC(=O)c3ccc(N=C(N)N)cc3)ccc2c1
outcome [2]: inactive
outcome [3]: inactive

CC(=O)N[C@H]1[C@H]([C@H](O)[C@H](O)CO)OC(C(=O)O)=C[C@@H]1N=C(N)N
outcome [2]: inactive

CC(C)(C)C(=O)Oc1ccc(S(=O)(=O)Nc2ccccc2C(=O)NCC(=O)O)cc1
inhibition [6]: -5% (inactive)
fluorescence ratio (interference) [7]: 0.9 (inactive)
outcome [1]: inactive
outcome [2]: inactive
outcome [3]: inactive

CC1(C)CCC(C)(C)c2cc(NC(=O)c3ccc(C(=O)O)cc3)ccc21
outcome [1]: inactive
AC50 [2]: 23.5 µM (active)
outcome [3]: inactive

O=C(O)c1ccc(-n2nc(-c3ccccc3O)nc2-c2ccccc2O)cc1
AC50 [1]: 16.6 µM (active)

Cc1ccc(Nc2nccc(N(C)c3ccc4c(C)n(C)nc4c3)n2)cc1S(N)(=O)=O
AC50 [1]: 3.32 µM (active)
AC50 [3]: 3.72 µM (active)
SSMD [8]: 1.61
cell count [8]: 7340
plate-normalised HSF1 focus index [8]: 1.1 (inactive)

COC(c1ccccc1)(c1ccccc1)[C@H](Oc1nc(C)cc(C)n1)C(=O)O
outcome [2]: inactive

Clc1ccc(C(Cn2ccnc2)OCc2ccc(Sc3ccccc3)cc2)c(Cl)c1 (stereo not drawn)
AC50 [1]: 20.9 µM (active)
AC50 [3]: 20.9 µM (active)

CCCCN(CCCC)CC(O)c1cc(Cl)cc2c1-c1ccc(Cl)cc1/C2=C/c1ccc(Cl)cc1 (stereo not drawn)
outcome [2]: inactive

NC(=O)c1ncn([C@@H]2O[C@H](CO)[C@@H](O)[C@H]2O)c1N
outcome [1]: inactive
outcome [2]: inactive
outcome [3]: inactive
remaining NAD [4]: 10 nM (inactive)

COc1ccc2cccc(CCNC(C)=O)c2c1
outcome [2]: inactive
outcome [3]: inactive

c1cnc2cc3c(cc2n1)C1CNCC3C1
outcome [1]: inactive
outcome [2]: inactive
outcome [3]: inactive

O=[N+]([O-])c1cncn1CCN1CCOCC1
outcome [1]: inactive
outcome [3]: inactive

Clc1ccc(C(Cn2ccnc2)OCc2c(Cl)cccc2Cl)c(Cl)c1 (stereo not drawn)
AC50 [1]: 23.5 µM (active)
AC50 [3]: 20.9 µM (active)

CN(C)C(=O)COC(=O)Cc1ccc(OC(=O)c2ccc(N=C(N)N)cc2)cc1
outcome [1]: inactive
outcome [3]: inactive

Cc1cc2c(cc1CC(=O)c1sccc1S(=O)(=O)Nc1onc(C)c1Cl)OCO2
outcome [1]: inactive

O=P(O)(O)C(O)(Cn1ccnc1)P(=O)(O)O
outcome [1]: inactive
outcome [2]: inactive
outcome [3]: inactive

CCC1=C[C@@H]2CN(C1)Cc1c([nH]c3ccccc13)[C@@](C(=O)OC)(c1cc3c(cc1OC)N(C)[C@H]1[C@@](O)(C(=O)OC)[C@H](OC(C)=O)[C@]4(CC)C=CCN5CC[C@]31[C@@H]54)C2
AC50 [1]: 0.204 µM (active)
AC50 [3]: 2.29 µM (active)
SSMD [8]: 1.19
cell count [8]: 6320
plate-normalised HSF1 focus index [8]: 1.08 (inactive)

CNC(=O)c1ccccc1Sc1ccc2c(/C=C/c3ccccn3)n[nH]c2c1
AC50 [1]: 1.32 µM (active)
AC50 [3]: 1.48 µM (active)
SSMD [8]: 5.16
cell count [8]: 7390
plate-normalised HSF1 focus index [8]: 1.18 (inactive)

COCCCN1CCC(NC(=O)c2cc(Cl)c(N)c3c2OCC3)CC1
outcome [1]: inactive

C=CC(=O)Nc1cc2c(Nc3ccc(F)c(Cl)c3)ncnc2cc1OCCCN1CCOCC1
AC50 [1]: 6.61 µM (active)
AC50 [3]: 9.34 µM (active)

CC(C)OC(=O)OCOP(=O)(CO[C@H](C)Cn1cnc2c(N)ncnc21)OCOC(=O)OC(C)C
outcome [2]: inactive

NCCCC(N)(C(=O)O)C(F)F (stereo not drawn)
period change [5]: -0.04 h (inactive)
inhibition [6]: -3% (inactive)
fluorescence ratio (interference) [7]: 1 (inactive)
outcome [1]: inactive
outcome [3]: inactive

CN1CCCN=C1/C=C/c1cccs1
outcome [1]: inactive

Cc1cc(=O)c2c(O)c3c(O)cc(=O)c4c3c3c(cc(O)c1c23)C(C)(C)C=4O
AC50 [2]: 11.8 µM (active)

COc1ccc(-c2ccc3cc(C(=O)O)ccc3c2)cc1C12CC3CC(CC(C3)C1)C2
AC50 [1]: 3.32 µM (active)
remaining NAD [4]: 10 nM (inactive)
